In article doi:10.1101/2024.03.05.583629 one finds binding signal data, which are given here for 29 sequences.

Chain of pT7_6His-AlfaTag-HOXD13 (P35453 263-343): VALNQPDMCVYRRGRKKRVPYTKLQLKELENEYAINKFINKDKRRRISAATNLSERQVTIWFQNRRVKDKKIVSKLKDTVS

The experiment concerns the target pT7_6His-AlfaTag-HOXD13 (human, UniProt P35453 263-343). Description: PADIT-seq. The note with it: dsDNA, one strand shown.
“CTCGAGGATATCAAGATCTGGCCTCGGCTTTTTAGTAGGAACCTCTAGCTAGCCGACTCACTATAGGGATAATCGCCCTGAGCAAAGACC” displayed a binding signal of 1.62 ± 0.0952 log2FC.

Regarding “CTCGAGGATATCAAGATCTGGCCTCGGCTTTTTACAAGGAACCTCTAGCTAGCCGACTCACTATAGGGATAATCGCCCTGAGCAAAGACC”, the binding signal is 3.28 ± 0.0787 log2FC.

“CTCGAGGATATCAAGATCTGGCCTCGGCTATGTAAAAGGAACCTCTAGCTAGCCGACTCACTATAGGGATAATCGCCCTGAGCAAAGACC”: the binding signal stood at 1.05 ± 0.102 log2FC.

“CTCGAGGATATCAAGATCTGGCCTCGGCTTCGTAAAAGGAACCTCTAGCTAGCCGACTCACTATAGGGATAATCGCCCTGAGCAAAGACC”: the binding signal stood at 1.86 ± 0.0804 log2FC.

“CTCGAGGATATCAAGATCTGGCCTCGGCGAAGTAAAAGGAACCTCTAGCTAGCCGACTCACTATAGGGATAATCGCCCTGAGCAAAGACC” displayed a binding signal of 0.136 ± 0.0787 log2FC.

“CTCGAGGATATCAAGATCTGGCCTCGGCGCGTTAAAAGGAACCTCTAGCTAGCCGACTCACTATAGGGATAATCGCCCTGAGCAAAGACC” yielded a binding signal of 1.22 ± 0.079 log2FC.

In the case of “CTCGAGGATATCAAGATCTGGCCTCGGCAGGCTAAAAGGAACCTCTAGCTAGCCGACTCACTATAGGGATAATCGCCCTGAGCAAAGACC”, the binding signal is -0.781 ± 0.0984 log2FC.

On to “CTCGAGGATATCAAGATCTGGCCTCGGCCGCCCAGCGGGAACCTCTAGCTAGCCGACTCACTATAGGGATAATCGCCCTGAGCAAAGACC”, for which the binding signal was -0.602 ± 0.194 log2FC.

“CTCGAGGATATCAAGATCTGGCCTCGGCGCAATAAAAGGAACCTCTAGCTAGCCGACTCACTATAGGGATAATCGCCCTGAGCAAAGACC” registered a binding signal of 2.76 ± 0.0728 log2FC.

In turn, “CTCGAGGATATCAAGATCTGGCCTCGGCTCTTTAAAAGGAACCTCTAGCTAGCCGACTCACTATAGGGATAATCGCCCTGAGCAAAGACC” gave a binding signal of 2.42 ± 0.0868 log2FC.

Sequence “CTCGAGGATATCAAGATCTGGCCTCGGCACGATAAAAGGAACCTCTAGCTAGCCGACTCACTATAGGGATAATCGCCCTGAGCAAAGACC” registered a binding signal of 1.32 ± 0.0937 log2FC.

Sequence “CTCGAGGATATCAAGATCTGGCCTCGGCGGTTTAAAAGGAACCTCTAGCTAGCCGACTCACTATAGGGATAATCGCCCTGAGCAAAGACC” gave a binding signal of 1.97 ± 0.078 log2FC.

“CTCGAGGATATCAAGATCTGGCCTCGGCTTTTTACATGGAACCTCTAGCTAGCCGACTCACTATAGGGATAATCGCCCTGAGCAAAGACC” registered a binding signal of 2.12 ± 0.0858 log2FC.

In the case of “CTCGAGGATATCAAGATCTGGCCTCGGCATTTTACAAGGAACCTCTAGCTAGCCGACTCACTATAGGGATAATCGCCCTGAGCAAAGACC”, the binding signal came out at 3.41 ± 0.0871 log2FC.

The sequence “CTCGAGGATATCAAGATCTGGCCTCGGCACTCTAAAAGGAACCTCTAGCTAGCCGACTCACTATAGGGATAATCGCCCTGAGCAAAGACC” gave a binding signal of 0.139 ± 0.11 log2FC.

“CTCGAGGATATCAAGATCTGGCCTCGGCATTTTACTAGGAACCTCTAGCTAGCCGACTCACTATAGGGATAATCGCCCTGAGCAAAGACC” gave a binding signal of 3.18 ± 0.0699 log2FC.

Regarding “CTCGAGGATATCAAGATCTGGCCTCGGCTTTTTACCGGGAACCTCTAGCTAGCCGACTCACTATAGGGATAATCGCCCTGAGCAAAGACC”, the binding signal amounted to 0.978 ± 0.0873 log2FC.

As for “CTCGAGGATATCAAGATCTGGCCTCGGCCCTCTAAAAGGAACCTCTAGCTAGCCGACTCACTATAGGGATAATCGCCCTGAGCAAAGACC”, the binding signal was 0.681 ± 0.104 log2FC.

“CTCGAGGATATCAAGATCTGGCCTCGGCCATATAAAAGGAACCTCTAGCTAGCCGACTCACTATAGGGATAATCGCCCTGAGCAAAGACC” showed a binding signal of 2.76 ± 0.0974 log2FC.

The sequence “CTCGAGGATATCAAGATCTGGCCTCGGCCCCTTAAAAGGAACCTCTAGCTAGCCGACTCACTATAGGGATAATCGCCCTGAGCAAAGACC” came in with a binding signal of 2.7 ± 0.0989 log2FC.

“CTCGAGGATATCAAGATCTGGCCTCGGCCTTTTAACTGGAACCTCTAGCTAGCCGACTCACTATAGGGATAATCGCCCTGAGCAAAGACC” yielded a binding signal of 1.7 ± 0.0719 log2FC.

Turning to “CTCGAGGATATCAAGATCTGGCCTCGGCCTTTTACCGGGAACCTCTAGCTAGCCGACTCACTATAGGGATAATCGCCCTGAGCAAAGACC”, the binding signal was found to be 0.698 ± 0.0877 log2FC.

The sequence “CTCGAGGATATCAAGATCTGGCCTCGGCACTGTAAAAGGAACCTCTAGCTAGCCGACTCACTATAGGGATAATCGCCCTGAGCAAAGACC” came in with a binding signal of 1.95 ± 0.0803 log2FC.

Sequence “CTCGAGGATATCAAGATCTGGCCTCGGCATTTTACCTGGAACCTCTAGCTAGCCGACTCACTATAGGGATAATCGCCCTGAGCAAAGACC” gave a binding signal of -0.0491 ± 0.129 log2FC.

In turn, “CTCGAGGATATCAAGATCTGGCCTCGGCGTTTTATATGGAACCTCTAGCTAGCCGACTCACTATAGGGATAATCGCCCTGAGCAAAGACC” gave a binding signal of 3.04 ± 0.0717 log2FC.

As to “CTCGAGGATATCAAGATCTGGCCTCGGCATTTTAATGGGAACCTCTAGCTAGCCGACTCACTATAGGGATAATCGCCCTGAGCAAAGACC”, the binding signal stood at 2.51 ± 0.077 log2FC.

“CTCGAGGATATCAAGATCTGGCCTCGGCGCTATAAAAGGAACCTCTAGCTAGCCGACTCACTATAGGGATAATCGCCCTGAGCAAAGACC” yielded a binding signal of 2.83 ± 0.0721 log2FC.

“CTCGAGGATATCAAGATCTGGCCTCGGCATTTTAGAAGGAACCTCTAGCTAGCCGACTCACTATAGGGATAATCGCCCTGAGCAAAGACC” came in with a binding signal of 0.382 ± 0.0937 log2FC.

On to “CTCGAGGATATCAAGATCTGGCCTCGGCAATATAAAAGGAACCTCTAGCTAGCCGACTCACTATAGGGATAATCGCCCTGAGCAAAGACC”, for which the binding signal was 2.41 ± 0.0826 log2FC.
